# Results taken from PubChem BioAssay AID1159580 (chemical genetic matrix, 2015).
# “And” between values parts separate entries of the source, which are not always exact repeats. Equal values may be shown once. In all, about 5,500 compounds went through this assay and about 2,000 (36%) were called active. About 18% were inconclusive and are not listed. This is one part of the list. A number with no mark means an inactive call. No stated cut-off is given here; in the data, active means normalized growth mostly below about 0.91 (no sharp cut-off); inconclusive means no clear call, values can overlap the other calls; inactive means mostly above about 0.92.
# Test: chemical genetic growth profiling, strain panel (AID 1159580);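 further: tested at 20 µM; growth read once vehicle control cultures reached saturation at 30 °C; 1 = growth at the plate median or of vehicle wells; lower values mean less growth of the strain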
# Conditions: S. cerevisiae deletion strains, growth OD
compound,measurement,setting,value
CCN(CC)C(C)CN1c2ccccc2Sc2ccccc21 (configuration not stated),normalized growth,"locus YAL013W, strain DEP1, hits give low values",0.983
same,normalized growth,"locus YAL021C, strain ccr4, hits give low values",0.399 (active)
same,normalized growth,"locus YAL026C, strain drs2, hits give low values",0.77 (active)
same,normalized growth,"locus YAL030W, strain snc1, hits give low values",0.965
same,normalized growth,"locus YBL061C, strain skt5, hits give low values",0.909 (active)
same,normalized growth,"locus YBR009C, strain hhf1, hits give low values",0.925
same,normalized growth,"locus YBR021W, strain FUR4, hits give low values",0.852
same,normalized growth,"locus YBR023C, strain chs3, hits give low values",0.889 (active)
same,normalized growth,"locus YBR171W, strain sec66, hits give low values",0.998
same,normalized growth,"locus YBR229C, strain ROT2, hits give low values",0.982
same,normalized growth,"locus YBR231C, strain swc5, hits give low values",0.937
same,normalized growth,"locus YBR279W, strain paf1, hits give low values",0.896 (active)
same,normalized growth,"locus YCL011C, strain gbp2, hits give low values",0.953
same,normalized growth,"locus YCL016C, strain dcc1, hits give low values",0.923
same,normalized growth,"locus YCL029C, strain bik1, hits give low values",0.933
same,normalized growth,"locus YCL061C, strain MRC1, hits give low values",0.932
same,normalized growth,"locus YCL069W, strain vba3, hits give low values",0.947
same,normalized growth,"locus YCR088W, strain abp1, hits give low values",0.986
same,normalized growth,"locus YDL005C, strain med2, hits give low values",1
same,normalized growth,"locus YDL035C, strain GPR1, hits give low values",0.917
same,normalized growth,"locus YDL040C, strain nat1, hits give low values",1
same,normalized growth,"locus YDL074C, strain BRE1, hits give low values",0.864
same,normalized growth,"locus YDL101C, strain DUN1, hits give low values",0.978
same,normalized growth,"locus YDL134C, strain PPH21, hits give low values",0.966
same,normalized growth,"locus YDL185W, strain tfp1, hits give low values",0.947
same,normalized growth,"locus YDL192W, strain arf1, hits give low values",0.97
same,normalized growth,"locus YDR001C, strain nth1, hits give low values",0.987
same,normalized growth,"locus YDR069C, strain doa4, hits give low values",0.973
same,normalized growth,"locus YDR101C, strain arx1, hits give low values",0.967
same,normalized growth,"locus YDR137W, strain rgp1, hits give low values",1.14
same,normalized growth,"locus YDR150W, strain NUM1, hits give low values",0.977
same,normalized growth,"locus YDR159W, strain sac3, hits give low values",0.775 (active)
same,normalized growth,"locus YDR162C, strain NBP2, hits give low values",0.987
same,normalized growth,"locus YDR195W, strain ref2",1.23 [resistant] (active)
same,normalized growth,"locus YDR297W, strain sur2, hits give low values",0.939
same,normalized growth,"locus YDR318W, strain mcm21, hits give low values",0.926
same,normalized growth,"locus YDR334W, strain swr1, hits give low values",1.03
same,normalized growth,"locus YDR335W, strain msn5, hits give low values",0.959
same,normalized growth,"locus YDR388W, hits give low values",0.914 (active)
same,normalized growth,"locus YDR392W, strain spt3, hits give low values",0.911
same,normalized growth,"locus YDR502C, strain sam2, hits give low values",0.954
same,normalized growth,"locus YEL003W, strain gim4, hits give low values",0.984
same,normalized growth,"locus YEL037C, strain rad23, hits give low values",0.984
same,normalized growth,"locus YEL061C, strain CIN8 (second series), hits give low values",0.992
same,normalized growth,"locus YEL061C, strain CIN8, hits give low values",0.991
same,normalized growth,"locus YER015W, strain faa2, hits give low values",0.937
same,normalized growth,"locus YER016W, strain bim1, hits give low values",0.921 (active)
same,normalized growth,"locus YER110C, hits give low values",0.956
same,normalized growth,"locus YER111C, strain swi4, hits give low values",0.987
same,normalized growth,"locus YER155C, strain BEM2 (second series), hits give low values",0.751 (active)
same,normalized growth,"locus YER155C, strain BEM2, hits give low values",0.964
same,normalized growth,"locus YER167W, strain BCK2, hits give low values",0.909
same,normalized growth,"locus YFR010W, strain ubp6, hits give low values",0.914
same,normalized growth,"locus YGL078C, strain dbp3, hits give low values",0.98
same,normalized growth,"locus YGL086W, strain mad1, hits give low values",0.952
same,normalized growth,"locus YGL167C, strain pmr1, hits give low values",0.999
same,normalized growth,"locus YGL173C, strain kem1, hits give low values",0.898 (active)
same,normalized growth,"locus YGL227W, strain vid30, hits give low values",0.995
same,normalized growth,"locus YGL240W, strain doc1, hits give low values",0.799 (active)
same,normalized growth,"locus YGL248W, strain PDE1, hits give low values",0.957
same,normalized growth,"locus YGL253W, strain hxk2, hits give low values",0.907 (active)
same,normalized growth,"locus YGR078C, strain PAC10, hits give low values",0.905
same,normalized growth,"locus YGR135W, strain pre9, hits give low values",0.918
same,normalized growth,"locus YGR229C, strain SMI1, hits give low values",0.904
same,normalized growth,"locus YGR252W, strain gcn5, hits give low values",0.72 (active)
same,normalized growth,"locus YHR013C, strain ard1, hits give low values",0.972
same,normalized growth,"locus YHR027C, strain rpn1, hits give low values",0.796 (active)
same,normalized growth,"locus YHR030C, strain SLT2, hits give low values",0.976 and 1.03
same,normalized growth,"locus YHR079C, strain IRE1 (second series), hits give low values",0.935
same,normalized growth,"locus YHR079C, strain IRE1, hits give low values",1.06
same,normalized growth,"locus YHR094C, strain hxt1, hits give low values",0.95
same,normalized growth,"locus YHR129C, strain ARP1, hits give low values",0.986
same,normalized growth,"locus YHR142W, strain chs7, hits give low values",0.863 (active)
same,normalized growth,"locus YHR200W, strain rpn10, hits give low values",0.95
same,normalized growth,"locus YIL066C, strain RNR3, hits give low values",0.97
same,normalized growth,"locus YIL073C, strain SPO22, hits give low values",0.767
same,normalized growth,"locus YIL125W, strain kgd1, hits give low values",0.98
same,normalized growth,"locus YIR030C, strain dcg1, hits give low values",0.953
same,normalized growth,"locus YJL092W, strain hpr5, hits give low values",0.954
same,normalized growth,"locus YJL095W, strain BCK1 (second series), hits give low values",0.946
same,normalized growth,"locus YJL095W, strain BCK1, hits give low values",0.861 and 1.02
same,normalized growth,"locus YJL115W, strain asf1, hits give low values",0.992
same,normalized growth,"locus YJL129C, strain trk1, hits give low values",1.04
same,normalized growth,"locus YJL134W, strain LCB3, hits give low values",0.986
same,normalized growth,"locus YJL154C, strain vps35, hits give low values",0.975
same,normalized growth,"locus YJL164C, strain tpk1, hits give low values",0.928
same,normalized growth,"locus YJL166W, strain qcr8, hits give low values",0.898 (active)
same,normalized growth,"locus YJL168C, strain set2, hits give low values",0.961
same,normalized growth,"locus YJL187C, strain SWE1 (second series), hits give low values",0.957
same,normalized growth,"locus YJL187C, strain SWE1, hits give low values",0.911 (active)
same,normalized growth,"locus YJR043C, strain POL32, hits give low values",0.903
same,normalized growth,"locus YJR066W, strain TOR1, hits give low values",0.872
